From PubChem BioAssay (NCATS)
Where “and” joins values, the source holds several entries; their conditions need not be identical. Equal entries are not always repeated. Results filed as inconclusive are left out. Calls of active or inactive are those of the source. Calls come from the whole dose curve; as a rule, active = well fitted curve in the direction sought with a large enough effect; inconclusive = small, poorly fitted or top-dose-only effect, or another doubt; inactive = no such curve, though single readings can be large; an effect the other way counts as inactive or inconclusive.

Experiments:
[1] = Cell Viability - N2a (AID 540); settings: N2a mouse neuroblastoma cell viability; activity change, negative = cytotoxicity: at 92.2 µM (top of the series);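 note: plate controls were DMSO alone for no effect and tamoxifen control for full effect; nearly all actives have a fitted effect of over 45% in size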
How it was run: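 CellTiter-Glo ATP luminescence, read 20 min after reagent at room temperature, reported viability following 40 h compound treatment at 37 °C. N2a mouse neuroblastoma cells seeded 1500/well; Hill equation gave AC50.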

[2] = Cell Viability - Renal Proximal Tubule (AID 545);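 note: cells exposed to compound for 40 hours; nearly all actives have a fitted effect of over 40% in size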
How it was run: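 Luminescent ATP signal (CellTiter-Glo) served as the viability read-out after 40 hr compound exposure of freshly isolated rat proximal tubule cells at 37 °C. Concentration-dependent ATP loss was fitted with the Hill equation to give AC50.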

[3] = Cellular Toxicity (caspase-3) Jurkat (AID 655); settings: Jurkat caspase-3 activation, luminescence; caspase-3 activation: at 92.2 µM (top of the series), DMSO = 0%, tamoxifen = 100%;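 note: cells exposed to compound for 16 h at 37 °C before reading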
How it was run: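 5000 Jurkat cells/well; compound 16 hr, 37 °C; Caspase-Glo 3/7 added, 20 min RT; luminescence read. Norm: DMSO = 0%, tamoxifen 100 uM = 100%. AC50, Hill model.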

[4] = Cellular Toxicity (caspase-3) NIH 3T3 (AID 666);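 note: caspase signal read after 16 h compound exposure; 0% = DMSO basal and 100% = 100 µM tamoxifen stimulation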
How it was run: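 Caspase-Glo 3/7 luminescence reported caspase activation in 1000 NIH 3T3 cells/well after 16 h compound exposure at 37 C. DMSO set basal and 100 uM tamoxifen set 100% stimulation; concentration-response modeled with the Hill equation for AC50.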

[5] = Cellular Toxicity (caspase-3) Renal Proximal Tubule (AID 667);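 note: cells exposed to compound for 16 hours at 37 °C before detection; 0% = DMSO basal and 100% = 10 µM staurosporine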
How it was run: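 AC50 derived by standard Hill fit of concentration-response data, normalized between DMSO basal and 10 uM staurosporine as 100% stimulation. Cells: primary rat kidney proximal tubule, 16 h treatment at 37 °C.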

[6] = MultiTox-Fluor Cytotoxicity Assay - LYMP1-001 - Dead Cells (AID 946)
How it was run: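 Cytotoxicity as increased dead-cell protease fluorescence (bis-AAF-R110, 485/520 nm), read 60 min after MultiTox-Fluor reagent. Human lymphoblastoid line exposed 16 h; Hill-fitted AC50, with DMSO as 0% and 15 uM tetraoctylammonium bromide as 100%.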

[7] = Cell Viability - LYMP1-003 - Assay at 40 hr (AID 964); note: % is set by controls: 0 for no effect and ±100 for the full control effect; nearly all actives have a fitted effect of over 60% in size
How it was run: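 Viability is taken as cellular ATP, read by CellTiter-Glo luminescence after 40 h of compound exposure at 37 C. Cells: human lymphoblastoid line LYMP1-003 at 2500/well; AC50 values derived by Hill-equation fitting of concentration-response data.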

[8] = Cell Viability - LYMP2-009 (AID 968);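 note: 0% = DMSO alone and the full-kill end = tetraoctylammonium bromide at 92 µM; nearly all actives have a fitted effect of over 55% in size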
[9] = Cell Viability - LYMP2-019 (AID 973);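 note: 0% = DMSO alone and full effect = 92 µM tetraoctylammonium bromide; nearly all actives have a fitted effect of over 55% in size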
How it was run: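 AC50 values come from Hill-equation fits of luminescent intracellular ATP (CellTiter-Glo, 30 min, room temperature) following 24 h compound exposure at 37 C. Cells: LYMP2-019 lymphoblastoid line, 2500 per well, in complete culture medium.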

[10] = Cell Viability - LYMP2-002 (AID 977);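 note: plate controls were DMSO only for no effect and 92 µM tetraoctylammonium bromide for full effect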
How it was run: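 Human lymphoblastoid cells, 2500/well, complete medium; 5 h 37 C settle; compound 24 h 37 C; CellTiter-Glo, 30 min RT; luminescence. Decrease in ATP = cytotoxicity; AC50 via Hill equation.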

[11] = Cell Viability - LYMP2-006 (AID 978); note: % is set by controls: 0 for no effect and ±100 for the full control effect; nearly all actives have a fitted effect of over 60% in size
How it was run: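 Cells are seeded at 2500 per well and rested 5 hr at 37 C. Compounds are added across a concentration series for 24 hr at 37 C, after which ATP is quantified by luciferase luminescence.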

[12] = Cell Viability - LYMP2-010 (AID 981); note: % is set by controls: 0 for no effect and ±100 for the full control effect; nearly all actives have a fitted effect of over 55% in size
How it was run: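 CellTiter-Glo ATP luminescence measured cytotoxicity after 24 h compound exposure at 37 C. LYMP2-010 cells were seeded at 2500/well, with tetraoctylammonium bromide as control; concentration-response curves gave AC50 values by the Hill equation.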

[13] = Cell Viability - LYMP2-014 (AID 983);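 note: plate controls were DMSO only for no effect and 92 µM tetraoctylammonium bromide for full effect; nearly all actives have a fitted effect of over 50% in size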
How it was run: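 Intracellular ATP loss, read by luciferase luminescence, measures acute cytotoxicity after 24 h compound exposure of lymphoblastoid LYMP2-014 cells (2500/well, 37 C). Concentration-response data fitted to the Hill equation for AC50.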

[14] = Cell Viability - LYMP2-020 (AID 986);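 note: plate controls were DMSO only for no effect and tetraoctylammonium bromide at 92 µM for full effect; nearly all actives have a fitted effect of over 55% in size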
How it was run: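 Cytotoxicity in qHTS format: luminescent ATP readout from CellTiter-Glo after 24 h compound exposure at 37 C in complete medium. LYMP2-020 lymphoblastoid cells were seeded at 2500/well; concentration-response data fitted to the Hill equation for AC50.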

[15] = Cell Viability - LYMP2-022 (AID 987)
How it was run: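 Cytotoxicity read as decreased cellular ATP (CellTiter-Glo luminescence, 30 min room temperature) after 24 hours compound exposure of 2500 lymphoblastoid LYMP2-022 cells/well at 37 C. Concentration-response data fitted with standard Hill equation for AC50.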

[16] = qHTS assay for environmental chemicals that activate the Aryl hydrocarbon Receptor (AhR) signaling pathway (AID 651777); settings: 1A2-DRE human hepatoma cells, luciferase, 24 h; activation: active compounds read high; note: % of control where 0% means no effect; nearly all actives have a fitted effect of over 15% in size
How it was run: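 Quantitative HTS in stably transfected human liver-derived cells whose luciferase gene sits downstream of the CYP1A2 promoter and dioxin response element. After 24 hr exposure at 37 C, One-Glo luminescence was measured.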

[17] = target: Peroxisome proliferator-activated receptor alpha (Homo sapiens) (UniProt Q07869); assay: qHTS assay for small molecule agonists of the peroxisome proliferator-activated receptor alpha (PPARalpha) signaling pathway (AID 651778); settings: PathHunter PPARalpha complementation, chemiluminescence, 6 h; active compounds read high; note: % of control where 0% means no effect
How it was run: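 Enzyme-fragment complementation assay in which ligand-bound PPARalpha translocates and forms an active enzyme that generates chemiluminescence. Cells were plated overnight, exposed to compound for 6 hr at 37 C, and then given detection reagent for 60 min at room temperature.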

[18] = qHTS assay for cell viability of the p53RE-bla HCT-116 cell line (AID 743292)
How it was run: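 Viability of compound-treated p53RE-bla HCT-116 cells is taken from ATP-dependent luciferase luminescence. Treatment lasts 16 h at 37 C after a 5 h settling period; detection follows 30 min at room temperature.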

[19] = Cell Viability - LYMP1-003 - Assay at 24 hr (AID 963);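 note: plate controls were DMSO only for no effect and tetraoctylammonium bromide positive control for full effect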
How it was run: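 Concentration-response qHTS: ATP loss measured by CellTiter-Glo luminescence after 24 h compound exposure at 37 C. Cells were LYMP1-003 human lymphoblastoid, 2500 per well. AC50 derived via standard Hill equation modeling.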

[20] = Cell Viability - LYMP2-011 (AID 969);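 note: 0% = DMSO only and full inhibition = 92 µM tetraoctylammonium bromide; nearly all actives have a fitted effect of over 60% in size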
How it was run: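 Cytotoxicity qHTS with ATP content as read-out: lymphoblastoid cells (2500/well) exposed to compound for 24 h at 37 C, then luciferase luminescence measured. Concentration-response data fitted with the standard Hill equation to give AC50.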

Chain of Peroxisome proliferator-activated receptor alpha (Homo sapiens) (Q07869 whole entry, looked up, the tested form may be a part): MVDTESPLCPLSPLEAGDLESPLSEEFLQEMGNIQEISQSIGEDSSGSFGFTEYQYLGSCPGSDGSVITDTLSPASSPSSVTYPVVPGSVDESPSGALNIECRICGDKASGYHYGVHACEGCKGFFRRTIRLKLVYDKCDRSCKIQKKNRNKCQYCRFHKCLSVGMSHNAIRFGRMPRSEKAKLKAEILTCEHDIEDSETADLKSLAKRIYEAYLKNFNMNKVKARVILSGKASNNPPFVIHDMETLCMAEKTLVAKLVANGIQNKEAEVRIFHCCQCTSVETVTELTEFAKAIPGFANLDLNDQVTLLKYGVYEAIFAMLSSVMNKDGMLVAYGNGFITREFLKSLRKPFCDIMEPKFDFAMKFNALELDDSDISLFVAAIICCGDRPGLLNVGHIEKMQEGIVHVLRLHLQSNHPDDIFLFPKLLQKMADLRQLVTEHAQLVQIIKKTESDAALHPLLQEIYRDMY

C=CC=O
inactive: Potency [1] | outcome [2] | caspase-3 activation [3] 13.2% | Potency [4] | outcome [5] | outcome [6] | Potency [7] | Potency [8] | Potency [9] | Potency [10] | Potency [11] | Potency [12] | Potency [13] | Potency [14] | Potency [15] | activation [16] 1.3% | max response [17] -5.14% | Potency [18]

CC(C)(Cl)Cl
inactive: Potency [1] | outcome [2] | caspase-3 activation [3] -0.572% | outcome [5] | outcome [6] | outcome [19] | Potency [7] | Potency [8] | Potency [9] | Potency [10] | Potency [12] | Potency [13] | Potency [14] | Potency [15] | activation [16] 0.894% | max response [17] -2.59% | Potency [18]

Clc1ccc(C(Cl)(Cl)Cl)c(Cl)c1
inactive: Potency [1] | outcome [2] | caspase-3 activation [3] -1.19% | Potency [4] | outcome [5] | outcome [6] | outcome [19] | Potency [7] | Potency [9] | Potency [10] | Potency [11] | Potency [13] | Potency [14] | Potency [15] | activation [16] -1.61% | max response [17] -0.345% | Potency [18]

Clc1ccc(Cl)c(Cl)c1
inactive: Potency [1] | caspase-3 activation [3] -0.724% | Potency [4] | outcome [5] | outcome [6] | outcome [19] | Potency [7] | Potency [8] | Potency [20] | Potency [9] | Potency [10] | Potency [11] | Potency [12] | Potency [13] | Potency [14] | Potency [15] | activation [16] 0.0505% and 0.0105% | max response [17] -1.44% and -3.32% | Potency [18]

C=C(C)CCl
inactive: Potency [1] | outcome [2] | caspase-3 activation [3] -0.765% | Potency [4] | outcome [5] | outcome [6] | outcome [19] | Potency [7] | Potency [8] | Potency [20] | Potency [9] | Potency [10] | Potency [11] | Potency [12] | Potency [13] | Potency [14] | Potency [15] | activation [16] -0.792% | max response [17] 1.24% | Potency [18]

CCC(Cl)[N+](=O)[O-] (stereo not given)
inactive: Potency [1] | outcome [2] | caspase-3 activation [3] 1.33% | Potency [4] | outcome [6] | Potency [7] | Potency [20] | Potency [9] | Potency [10] | Potency [11] | Potency [12] | Potency [13] | Potency [15] | activation [16] -0.0264%

OCCBr
inactive: Potency [1] | caspase-3 activation [3] -0.73% | Potency [4] | outcome [5] | outcome [6] | outcome [19] | Potency [8] | Potency [20] | Potency [9] | Potency [11] | Potency [12] | Potency [14] | activation [16] -0.283% | max response [17] 2.96% | Potency [18]

Nc1cc(Cl)cc(Cl)c1
inactive: Potency [1] | caspase-3 activation [3] -0.381% | outcome [5] | outcome [6] | outcome [19] | Potency [7] | Potency [8] | Potency [20] | Potency [9] | Potency [10] | Potency [11] | Potency [12] | Potency [13] | Potency [14] | Potency [15] | activation [16] -0.276% | max response [17] 0.393% | Potency [18]

NC1CCC(CC2CCC(N)CC2)CC1 (stereo not given)
inactive: Potency [1] | outcome [2] | caspase-3 activation [3] 0.418% | Potency [4] | outcome [5] | outcome [19] | Potency [7] | Potency [8] | Potency [20] | Potency [10] | Potency [11] | Potency [12] | Potency [13] | Potency [14] | Potency [15] | activation [16] -0.669% and 0.679% | max response [17] -7.49% and -0.343% | Potency [18]

CCOP(=O)(OCC)OCC
inactive: Potency [1] | caspase-3 activation [3] -0.738% | Potency [4] | outcome [5] | outcome [6] | outcome [19] | Potency [7] | Potency [8] | Potency [20] | Potency [9] | Potency [10] | Potency [11] | Potency [12] | Potency [13] | Potency [14] | Potency [15] | activation [16] -0.171% and -0.669% | max response [17] 0.636% and -0.566%

ClCC(Cl)CCl
inactive: Potency [1] | outcome [2] | caspase-3 activation [3] 1.95% | Potency [4] | outcome [5] | outcome [6] | outcome [19] | Potency [7] | Potency [20] | Potency [9] | Potency [10] | Potency [11] | Potency [12] | Potency [13] | Potency [14] | Potency [15] | max response [17] -4.72% and -1.22% | Potency [18]

Oc1cc(Cl)ccc1Cl
inactive: Potency [1] | outcome [2] | Potency [4] | outcome [5] | outcome [6] | outcome [19] | Potency [7] | Potency [8] | Potency [20] | Potency [9] | Potency [10] | Potency [11] | Potency [12] | Potency [13] | Potency [14] | activation [16] -0.282% and -1.1% | max response [17] -3.18% and 0.376% | Potency [18]

CN=C=O
inactive: Potency [1] | outcome [2] | caspase-3 activation [3] -0.0583% | outcome [5] | outcome [6] | outcome [19] | Potency [7] | Potency [8] | Potency [20] | Potency [9] | Potency [11] | Potency [13] | Potency [15] | activation [16] -0.54% | Potency [18]
